Measurements taken from the supplement of paper PMC12808144.
Values without a mark were called inactive.

The molecules below were run on NHEM-hTERT (assay: cell viability relative to DMSO control (fraction of DMSO control); higher = less cytotoxic, active = 0.5 or less). Details: 1 µM; 120 h.
Procedure, shortened: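 A library of 315 approved anti-cancer drugs (TargetMol) was acoustically pre-spotted into 384-well plates and tested at 1 µM in duplicate for 120 h. Cells were added in 40 µl per well: NHEM-hTERT immortalized melanocytes at 2500/well, and patient-derived Mel-DCC-11 and its resistant subline Mel-DCC-11-R at 1500/well. The subline was tested both alone and with 8 µM of its selecting drug. Viability was read by ATPlite 1step luminescence, normalised to DMSO controls and averaged over duplicates.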

Structure (SMILES) | cell viability
CNC(=O)c1cc(Oc2ccc(NC(=O)Nc3ccc(Cl)c(C(F)(F)F)c3)c(F)c2)ccn1 [Regorafenib] | 0.792
CCCC(=O)O[C@]1(C(=O)CO)CC[C@H]2[C@@H]3CCC4=CC(=O)CC[C@]4(C)[C@H]3[C@@H](O)C[C@@]21C [Hydrocortisone butyrate] | 0.973
C/C=C1/NC(=O)[C@H]2CSSCC/C=C/[C@H](CC(=O)N[C@H](C(C)C)C(=O)N2)OC(=O)[C@H](C(C)C)NC1=O [Romidepsin] | 0.0685 (active)
COc1cc2nccc(Oc3ccc(NC(=O)C4(C(=O)Nc5ccc(F)cc5)CC4)cc3)c2cc1OC.O=C(O)C[C@H](O)C(=O)O | 0.932
CCc1ccc(CCOc2ccc(CC3SC(=O)NC3=O)cc2)nc1.Cl (stereo not drawn) [Pioglitazone hydrochloride] | 1.09
CCCCCOC(=O)Nc1nc(=O)n([C@@H]2O[C@H](C)[C@@H](O)[C@H]2O)cc1F [Capecitabine] | 1.14
Cc1cn(-c2cc(NC(=O)c3ccc(C)c(Nc4nccc(-c5cccnc5)n4)c3)cc(C(F)(F)F)c2)cn1 [Nilotinib] | 0.969
CC/C(=C(\c1ccc(O)cc1)c1ccc(OCCNC)cc1)c1ccccc1 [(E/Z)-Endoxifen] | 0.88
CC(=O)OCC(=O)[C@@]1(O)CC[C@H]2[C@@H]3CCC4=CC(=O)C=C[C@]4(C)[C@H]3[C@@H](O)C[C@@]21C [Prednisolone-21-acetate] | 0.931
COc1cc(Nc2c(C#N)cnc3cc(OCCCN4CCN(C)CC4)c(OC)cc23)c(Cl)cc1Cl [Bosutinib] | 1.12
COc1cc([C@@H]2c3cc4c(cc3[C@@H](O[C@@H]3O[C@@H]5CO[C@@H](c6cccs6)O[C@H]5[C@H](O)[C@H]3O)[C@H]3COC(=O)[C@H]23)OCO4)cc(OC)c1O [Teniposide] | 0.746
OC[C@H]1O[C@@H](n2cnc3c2NC=NC[C@H]3O)C[C@@H]1O [Pentostatin] | 1.1
CS(=O)(=O)OCCCCOS(C)(=O)=O [Busulfan] | 1.14
COc1ccc(C[C@H](N)C(=O)N[C@H]2[C@@H](O)[C@H](n3cnc4c(N(C)C)ncnc43)O[C@@H]2CO)cc1.Cl.Cl [Puromycin dihydrochloride] | 0.467 (active)
CC(C)C[C@H](NC(=O)[C@H](CCc1ccccc1)NC(=O)CN1CCOCC1)C(=O)N[C@@H](Cc1ccccc1)C(=O)N[C@@H](CC(C)C)C(=O)[C@@]1(C)CO1 [Carfilzomib] | 0.0167 (active)
O=C([O-])CCCc1ccccc1.[Na+] [Sodium Phenylbutyrate] | 1.1
Nc1[nH]c(=O)ncc1F [Fluorocytosine] | 1.04
COc1ccc2c(c1OC)C(=O)O[C@@H]2[C@H]1c2c(cc3c(c2OC)OCO3)CC[NH+]1C.[Cl-] [Noscapine hydrochloride] | 1.13
C#Cc1cccc(Nc2ncnc3cc4c(cc23)OCCOCCOCCO4)c1 [Icotinib] | 1.18
N#Cc1ccc(C(c2ccc(C#N)cc2)n2cncn2)cc1 [Letrozole] | 1.03
C[C@@H](Oc1cc(-c2cnn(C3CCNCC3)c2)cnc1N)c1c(Cl)ccc(F)c1Cl [Crizotinib] | 0.986
C=C1CC[C@@H]2[C@](C)(CO)[C@H](O)CC[C@@]2(C)[C@@H]1C/C=C1/C(=O)OC[C@H]1O [Andrographolide] | 1.17
CNC(=O)c1ccc(N2C(=S)N(c3cnc(C#N)c(C(F)(F)F)c3)C(=O)C23CCC3)cc1F [Apalutamide] | 1.01
Clc1ccc(C(c2ccccc2Cl)C(Cl)Cl)cc1 (stereo not drawn) [Mitotan] | 0.958
CC[C@@]1(O)C(=O)OCc2c1cc1n(c2=O)Cc2cc3cc(O)ccc3nc2-1 [10-Hydroxycamptothecin] | 0.731
COc1cc2c(Nc3ccc(Br)cc3F)ncnc2cc1OCC1CCN(C)CC1 [Vandetanib] | 1.02
C=C(c1ccc(C(=O)O)cc1)c1cc2c(cc1C)C(C)(C)CCC2(C)C [Bexarotene] | 1.2
CCCCCCCCCCCCCCCC(=O)OC/C=C(C)/C=C/C=C(C)/C=C/C1=C(C)CCCC1(C)C [Retinol palmitate] | 0.993
